About 960 (1.5%) of roughly 66,000 compounds showed an effect of 50% or more. This is one part of a sample in which strong results are shown more often than they occur.
Test system: Trypanosoma brucei
Test: Trypanosoma brucei 72 hour study
Format: functional, organism-based
Set-up: scale not given: in the data most compounds retested in dose-response had high values

| Compound | Percent Effect (30 µM, 30.03 µM) | Percent Effect (30.3 µM, […]) |
| --- | --- | --- |
| CC(=O)N1CCC(CCc2ccnc(Nc3ccccn3)c2)CC1 |  | 18.19% |
| CC1=C[C@@H](CN2CCN(C)CC2)[C@H](C(C)C)C[C@H]1Cc1nnc(C)o1 | 28.22% |  |
| Cl.Cn1ncc2c1CCCC2NCc1cccc(F)c1 (centres undefined) |  | -9.663% |
| O=C(NCCC1COc2ccccc2O1)c1ccc(N2CC(O)C2)nc1 (centres undefined) | 57.01% |  |
| CCn1ccnc1CN1CCCC(CO)(Cc2cccc(OC)c2)C1 (centres undefined) | -22.09% |  |
| Cc1ccccc1OCC1CCCN(C(=O)CN(C)C2CCNCC2)C1 (centres undefined) | 59.87% |  |
| Cc1nc(C)c(C(=O)N2Cc3ccccc3OCC2CN(C)C)o1.Cl.Cl (centres undefined) |  | -20.04% |
| CCN(CC)S(=O)(=O)c1ccc(CNC(=O)c2cc(C)on2)cc1 |  | 58.42% |
| COCC(=O)NC[C@]12COC[C@H]1CN(Cc1ccc3c(c1)OCO3)C2.O=C(O)C(F)(F)F |  | 5.113% |
| Cn1cc(N2CC3(COCCN(Cc4nccs4)C3)OCC2=O)cn1.O=C(O)C(F)(F)F (centres undefined) | 27.05% |  |
| FC1(F)CCN(Cc2ccncc2)CC12CCN(c1cccnc1)C2.O=C(O)C(F)(F)F.O=C(O)C(F)(F)F.O=C(O)C(F)(F)F (centres undefined) |  | -14.72% |
| O=C(Cn1ccc2c(Cl)cccc21)N[C@@H](C(=O)O)c1ccccc1 | 60.67% |  |
| Cc1cnn(CCNCc2nc(Cc3ccccc3)no2)c1 | -8.184% |  |
| COc1ccccc1CNC(=O)Cn1ncc2c1c(C)nn2C | 68.66% |  |
| C1CC(N2C[C@@H]3COC[C@]3(COCC3CCOCC3)C2)C1.O=C(O)C(F)(F)F |  | -71.78% |
| CC(O)CN(C)c1cc(C(F)(F)F)nc(-c2cccnc2)n1 (centres undefined) | 14.71% |  |
| COc1cc(C2Nc3cc(Cl)ccc3C3=NCCN32)ccc1O (centres undefined) |  | 69.32% |
| COc1ccc(OCCc2cc(C3CNCCO3)nn2C)cc1 (centres undefined) |  | 1.828% |
| COc1cccc(CN2CCC(O)(c3ccc(C)cn3)CC2)c1OC |  | -256.8% |
| Nc1ncc(-c2ccc(F)cc2)c(C2CCCNC2)n1 (centres undefined) |  | 1.475% |

| Compound | Percent Effect (30 µM, 30.03 µM) | Percent Effect (30.3 µM, […]) |
| --- | --- | --- |
| CCN(CC)CCCNc1nccc(-c2cn(C)nc2C)n1 |  | 0.2363% |
| CC(C)N1CCO[C@@H]2CN(C(=O)Cc3cccs3)CC[C@@H]2C1.O=C(O)C(F)(F)F |  | -84.63% |
| CN(C)C(=O)COC[C@@H]1CC[C@H]2[C@H](CCN2c2ncccn2)O1.O=C(O)C(F)(F)F | -8.509% |  |
| CSc1nccc(N2CCCC(c3nccn3C(C)C)C2)n1 (centres undefined) | -62.98% |  |
| CC1=CC[C@@H]2CN(C(=O)c3ccc(-c4nnn(C)n4)cc3)C[C@@H]2C1 | 59.61% |  |
| CCC1(O)CCCN(c2ncnc3c2c(C)nn3C)C1 (centres undefined) | 27.55% |  |
| O=C(NCc1ccc2c(c1)OCO2)c1ccc(N2CCCCCC2)nc1 | -3.476% |  |
| CNC(=O)COC1COC2(CCN(Cc3cccnc3OC)CC2)C1.O=C(O)C(F)(F)F (centres undefined) |  | -30.72% |
| CCCN1CCC(Nc2cc(-c3ccccc3)ccc2OC)CC1 |  | 57.37% |
| Cc1ccc(N2CCC3(CN(Cc4ccncc4)CCC3(F)F)C2)nn1.O=C(O)C(F)(F)F.O=C(O)C(F)(F)F (centres undefined) |  | -39.6% |
| COCC(=O)NCc1cnc(C)nc1-c1cn(C)c2ccc(OC)cc12 |  | -5.457% |
| CCCNC(=O)c1cc2c(c3ccccc3n2C)n1C(=O)N(C)C |  | 27.2% |
| COc1cccc(-c2noc(C3CCN(Cc4ccccc4C)C3)n2)c1.Cl (centres undefined) |  | -12.24% |
| c1coc(-c2nc3c(c(NCc4n[nH]c5c4CCC5)n2)CCNCC3)c1 | -54.29% |  |
| COc1ccc(OCCc2sc(C3(O)CCCNCC3)nc2C)cc1.Cl (centres undefined) |  | 34.01% |
| CCCn1cc(-c2cc(-c3cnc(OC)nc3)c(C#N)c(N)n2)c(C)n1 | 73.84% |  |
| Cc1nc(CNC(=O)Nc2ccc3c(ccn3CCN(C)C)c2)no1 |  | -6.711% |
| O=C(O)C(F)(F)F.O=C([C@@H]1CC[C@@H]2[C@@H](CCN2c2ccncn2)O1)N1CCCCO1 |  | -55.7% |
| CC(C)(C)c1ccc(CN2C[C@H]3C[C@H](O)C[C@H]3C2)c(OCC(N)=O)c1 |  | -6.506% |
| Cc1cc(-c2cnc(NCc3cccnc3)nc2C(C)(C)C)on1 | 25.28% |  |

| Compound | Percent Effect (30 µM, 30.03 µM) | Percent Effect (30.3 µM, […]) |
| --- | --- | --- |
| CCC1CCCCN1CCNC(=O)N1CCN(Cc2ccon2)CC1 (centres undefined) | 20.59% |  |
| Cl.Fc1ccc(-c2cnc(C3CCCN3)cn2)cc1 (centres undefined) |  | 19.97% |
| O=C(O)c1cc(-c2ccc3c(c2)OCO3)cc(S(=O)(=O)NC2CC2)c1 | -10.73% |  |
| Cc1csc2nc3n(c(=O)c12)CCN(Cc1ccccn1)CC3.Cl |  | -40.83% |
| Br.Cc1c(NC(=O)CN2CCN(C3CCCC3)C(=O)C2)cnn1C |  | -20.91% |
| CNC(=O)C1CCN(Cc2nc(-c3ccc(SC)cc3)oc2C)C1 (centres undefined) | 5.239% |  |
| Cn1cc(C2CCCN2C(=O)c2cnc(C3CC3)s2)cn1 (centres undefined) | -42.9% |  |
| CN1CCO[C@@H]2CN(C(=O)Cc3cccs3)CC[C@@H]2C1.O=C(O)C(F)(F)F |  | -41.5% |
| COc1cccc(Nc2nc(C3CCNCC3)c3sc(C)c(C)n23)c1.Cl |  | 63.57% |
| CCNc1nc(-c2cccnc2)c(-c2ccnc(NCCO)n2)s1 |  | 9.967% |
| COc1ccccc1CCN1CCCC(CN(C)Cc2c[nH]c(C)n2)C1 (centres undefined) | 9.173% |  |
| CC(C)c1nnc2ccc(N3CCCC(C(=O)Nc4nccs4)C3)nn12 (centres undefined) | -31.38% |  |
| Cc1cccnc1NCCNC(=O)c1cnc(-c2ccccn2)nc1O | 99.84% |  |
| Brc1cccnc1OC1CCNCC1.Cl | -18.95% |  |
| Cn1ccnc1-c1ccc(NCCC2COc3ccccc3O2)nn1 (centres undefined) | -17.77% |  |
| CCN(CC)c1ccc(CNC(=O)N2CCC(C#N)CC2)cc1 | 36.77% |  |
| O=C(NCCCn1ccccc1=O)c1cnc(-c2ccsc2)s1 | 22.57% |  |
| c1nc(N2CCc3[nH]cnc3C2)c2cc[nH]c2n1 | 75.2% |  |
| Cc1c(CN2CC[C@@H](N3CCC(O)CC3)[C@H](O)C2)[nH]c2ccc(Cl)cc12 | -14.51% |  |

Reference: ChEMBL document CHEMBL3988442, “University of Dundee, Small-Polar-MMV Screening Library” (2021)
